Data on 87 compounds can be found in PMC4336329 (PLoS ONE, 2015).

Among all 310,000 compounds or so, about 14,000 (4.5%) showed an effect of 50% or more. The effect is printed as a negative number. The full list was thinned out, with strong results kept by preference.
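Also: peak tail current of the secondary pulse compared with the same well before compound.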

Sequence of human ether-à-go-go-related gene (hERG) potassium channel (Q12809 whole entry, looked up): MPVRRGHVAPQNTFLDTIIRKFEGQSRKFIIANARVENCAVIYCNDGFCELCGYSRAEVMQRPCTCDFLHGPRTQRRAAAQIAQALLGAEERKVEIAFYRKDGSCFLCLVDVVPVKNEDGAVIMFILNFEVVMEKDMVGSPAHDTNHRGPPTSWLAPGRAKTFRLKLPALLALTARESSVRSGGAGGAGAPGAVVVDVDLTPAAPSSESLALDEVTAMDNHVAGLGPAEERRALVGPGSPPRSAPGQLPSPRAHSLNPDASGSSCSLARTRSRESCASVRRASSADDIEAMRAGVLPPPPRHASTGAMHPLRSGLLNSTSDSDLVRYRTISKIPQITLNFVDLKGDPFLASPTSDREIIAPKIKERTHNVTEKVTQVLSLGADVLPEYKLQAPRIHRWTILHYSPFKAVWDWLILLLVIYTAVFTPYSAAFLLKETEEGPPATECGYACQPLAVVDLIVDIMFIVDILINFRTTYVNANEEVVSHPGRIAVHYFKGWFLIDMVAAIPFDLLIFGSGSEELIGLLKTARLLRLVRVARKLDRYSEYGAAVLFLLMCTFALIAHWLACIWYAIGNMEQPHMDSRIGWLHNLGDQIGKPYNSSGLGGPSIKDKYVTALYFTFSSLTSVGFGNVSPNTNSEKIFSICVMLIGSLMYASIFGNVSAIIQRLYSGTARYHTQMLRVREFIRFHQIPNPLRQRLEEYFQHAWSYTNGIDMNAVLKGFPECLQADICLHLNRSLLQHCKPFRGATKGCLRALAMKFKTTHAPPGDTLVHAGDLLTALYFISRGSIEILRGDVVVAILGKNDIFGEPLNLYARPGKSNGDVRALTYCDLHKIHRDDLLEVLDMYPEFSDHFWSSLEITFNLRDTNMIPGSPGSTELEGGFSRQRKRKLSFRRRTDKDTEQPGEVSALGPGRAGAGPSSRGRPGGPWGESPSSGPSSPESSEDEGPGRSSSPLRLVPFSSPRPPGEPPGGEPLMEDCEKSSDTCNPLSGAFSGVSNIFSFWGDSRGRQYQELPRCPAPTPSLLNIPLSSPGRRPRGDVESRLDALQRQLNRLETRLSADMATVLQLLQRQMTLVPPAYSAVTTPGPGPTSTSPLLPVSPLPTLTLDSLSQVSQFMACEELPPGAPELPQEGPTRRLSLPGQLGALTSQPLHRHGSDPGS

This assay addresses human ether-à-go-go-related gene (hERG) potassium channel (human, UniProt Q12809). In words: primary screen, population patch clamp on CHO cells stably expressing hERG; higher = less effect of the substance.
For the compound `N#Cc1ccsc1NC(=O)c1ccc(Cl)c([N+](=O)[O-])c1`, the “hERG current change (%, negative = inhibition) at 10uM” value is reported as 21%.
Consider `CCOC(=O)c1cc(-c2ccc(C)cc2)n(CCC(=O)NCCCOC)c1C`, for which the “hERG current change (%, negative = inhibition) at 10uM” value is reported as -11.5%.
With `N#CC[C@H](Cc1ccccc1)N1CCN(CCc2ccccc2)CCC1=O`, the “hERG current change (%, negative = inhibition) at 10uM” value is given as 16.5%.
On to `COc1cccc(NC(=O)c2oc3ccccc3c2NC(=O)c2ccc3c(c2)OCO3)c1`, for which the “hERG current change (%, negative = inhibition) at 10uM” value is listed as 5.18%.
Consider `O=C(CN1CCN(S(=O)(=O)c2ccc(Cl)cc2)CC1)Nc1ccc2c(c1)OCO2`, for which the “hERG current change (%, negative = inhibition) at 10uM” value is listed as -65%.
For the compound `O=C(Nc1nccs1)C12CC3CC(C1)CC(C(=O)Nc1nccs1)(C3)C2`, the “hERG current change (%, negative = inhibition) at 10uM” value is recorded as -11.1%.
Consider `COc1cc(CN2CCCC(C(=O)c3ccc4c5c(cccc35)CC4)C2)cc(OC)c1O` (stereo not drawn), for which the “hERG current change (%, negative = inhibition) at 10uM” value was -53%.
As for `CCOc1ccc(S(=O)(=O)N2CCOCC2)cc1NC(=O)C1CCC1`, the “hERG current change (%, negative = inhibition) at 10uM” value is recorded as 16.3%.
For the compound `COc1ccc(Br)cc1-c1nc2c(c(=O)[nH]c(=O)n2Cc2ccccc2)n1C`, the “hERG current change (%, negative = inhibition) at 10uM” value is recorded as 5.42%.
For `COc1ccc(-c2ccc(SCC(=O)N3c4ccccc4CC3C)nn2)cc1OC` (stereo not drawn), the “hERG current change (%, negative = inhibition) at 10uM” value is reported as -4.75%.
For `c1ccc(Cc2noc(CN3CCCN(C4Cc5ccccc5C4)CC3)n2)cc1` the value was -80%.
`CCc1ccc(-c2cn(-c3nc(C)cc(C)n3)c(=N)o2)cc1`: the “hERG current change (%, negative = inhibition) at 10uM” value was -71.8%.
`COC(=O)c1ccc(C(=O)OC)c(NC(=S)N2CCN(c3ccc(F)cc3)CC2)c1`: the “hERG current change (%, negative = inhibition) at 10uM” value is reported as -24%.
In the case of `COc1ccc(S(=O)(=O)CCC(=O)N2CCN(c3ccc(F)cc3)CC2)cc1`, the “hERG current change (%, negative = inhibition) at 10uM” value was -59.7%.
As to `CCC(c1nnnn1Cc1cccs1)N1CCN(C2CCCC2)CC1.Cl` (stereo not drawn), the “hERG current change (%, negative = inhibition) at 10uM” value was -22.3%.
For the compound `COc1ccc(N2CCN(CC(=O)Nc3ccccc3SC)CC2)cc1`, the “hERG current change (%, negative = inhibition) at 10uM” value worked out at -5.77%.
To `CC(C)(C)OC(=O)CNC(=O)c1nc[nH]c1C(=O)N1CC[NH2+]CC1.[Cl-]` belongs 4.07%; to `CCOc1ccc(OCC)c(S(=O)(=O)NCc2ccccc2)c1`, -10.1%; to `CC1CN(C(=O)COC(=O)c2ccc(Cl)nc2)CC(C)O1` (stereo not drawn), 6.41%.
On to `CCOC(=O)c1ccc2[nH]c3c(c2c1)CCCC3`, for which the “hERG current change (%, negative = inhibition) at 10uM” value was determined as -19.2%.
As for `Cc1c(C)c2ccc(OCC(=O)NCCCn3ccnc3)c(C)c2oc1=O`, the “hERG current change (%, negative = inhibition) at 10uM” value is on record as -32.7%.
Take `CCC1(CC)C(=O)N(C)C(=O)NC1=Nc1ccccc1`: the “hERG current change (%, negative = inhibition) at 10uM” value is 15.8%.
In the case of `Cc1cccc(N2C(=O)c3cccc(Oc4ccc(Cl)cc4)c3C2=O)c1`, the “hERG current change (%, negative = inhibition) at 10uM” value turned out to be 4.76%.
Consider `O=c1cc(CSc2ccccc2)[nH]c2ccccc12`, for which the “hERG current change (%, negative = inhibition) at 10uM” value amounted to 8.17%.
Turning to `O=C(O)CC1S/C(=N\N=C/c2ccccc2O)N(c2ccc(O)cc2)C1=O` (stereo not drawn), the “hERG current change (%, negative = inhibition) at 10uM” value was 9.18%.
`O=C(CCc1nnc2ccc(NCc3ccc(F)cc3)nn12)N1CCC2(CC1)OCCO2`: the “hERG current change (%, negative = inhibition) at 10uM” value was -0.229%.
For the compound `COc1ccc(CN2CCC(N3CC(C)OC(C)C3)CC2)c(OC)c1.O=C(O)C(=O)O` (stereo not drawn), the “hERG current change (%, negative = inhibition) at 10uM” value is -1.98%.
To `COc1ccccc1NC(=O)Nc1cnccn1` belongs -1.51%.
For `CC(C)CCNC(=O)c1ccc(NC(=O)C2=CSCCO2)cc1`, the “hERG current change (%, negative = inhibition) at 10uM” value was 4.36%.
Turning to `CC(=O)c1ccc(N2C(=NC(=O)COc3ccccc3)SC3CS(=O)(=O)CC32)cc1` (stereo not drawn), the “hERG current change (%, negative = inhibition) at 10uM” value turned out to be -3.89%.
Regarding `CS(=O)(=O)N(Cc1ccccc1)c1ccc(C(=O)Nc2ccc(C(N)=O)cc2)cc1`, the “hERG current change (%, negative = inhibition) at 10uM” value is 12.8%.
With `CC(C)Oc1cccc(-c2cc(C(=O)NN3CCOCC3)c3ccccc3n2)c1`, the “hERG current change (%, negative = inhibition) at 10uM” value is -60.8%.
For `Cc1cc(C)n2nc(SCc3nnc(SCc4ccccc4)s3)nc2n1` the value was -28.6%; for `CCN(c1ccccc1)S(=O)(=O)c1ccc(Oc2ccc([N+](=O)[O-])cc2)nc1`, -21%.
Consider `COc1cccc(/C=N/NC(=O)c2cccc([N+](=O)[O-])c2)c1OS(=O)(=O)c1ccccc1`, for which the “hERG current change (%, negative = inhibition) at 10uM” value is -16.2%.
For `O=S(=O)(NCc1ccc(Cl)cc1)NCc1ccc(Cl)cc1` the value was 12.7%.
Consider `COc1ccc(-c2cn3cccnc3n2)cc1F`, for which the “hERG current change (%, negative = inhibition) at 10uM” value turned out to be 12.2%.
`Cc1cccc(NC(=O)c2cc3c([nH]c4ccccc43)c(C)n2)c1C`: the “hERG current change (%, negative = inhibition) at 10uM” value is 11.6%.
For `CCN(CC)CCn1c(-c2ccc(C)cc2)nc(=S)c2c1CC(C)(C)OC2` the value was -0.55%; for `CCC1(c2ccccc2)NC(=O)N(CC(=O)Nc2ccccc2N2CCCC2)C1=O` (stereo not drawn), 1.38%.
On to `CCOc1ccccc1C(=O)NCCCN1CCN(CCCNC(=O)c2ccccc2OCC)CC1`, for which the “hERG current change (%, negative = inhibition) at 10uM” value is reported as -53.3%.
For `O=C(COc1ccc2ccc(=O)oc2c1)NC1CCN(Cc2ccccc2)CC1` the value was -55.2%; for `O=[N+]([O-])c1ccc(CSc2ccc(S(=O)(=O)N3CCCC3)cn2)cc1`, -32.6%; for `CN(CC(=O)Nc1ccc(Cl)c(C(F)(F)F)c1)C(=O)C1CC(=O)N(Cc2ccco2)C1` (stereo not drawn), -20.1%.
`COc1ccccc1Nc1nc(NCC2CCCO2)c2ccccc2n1.Cl` (stereo not drawn): the “hERG current change (%, negative = inhibition) at 10uM” value was -59.6%.
To `O=C(c1ccccc1)N1CCC(CC2CC(c3cccc(Br)c3)=NO2)(C(=O)NCC2CCCCC2)CC1` (stereo not drawn) belongs -1.49%; to `Cc1cc2oc(=O)cc(CN3CCN(Cc4ccc5c(c4)OCO5)CC3)c2cc1C`, -17.2%.
For `CC(OC(=O)c1ccncc1)C(=O)Nc1cccc(Cl)c1` (stereo not drawn) the value was -23.2%.
Regarding `C/C(=C\c1ccccc1)CN1CCN(c2ccccc2)CC1`, the “hERG current change (%, negative = inhibition) at 10uM” value is -3.31%.
For `Fc1ccc(N2N=C(c3cccs3)CC2c2ccccc2)cc1` (stereo not drawn), the “hERG current change (%, negative = inhibition) at 10uM” value is listed as 8.89%.
Take `Cc1cc(C)cc(N(C(=O)c2ccco2)C(C(=O)NC2CCCC2)c2ccncc2)c1` (stereo not drawn): the “hERG current change (%, negative = inhibition) at 10uM” value was determined as 9.94%.
To `COCCNC(=O)C1CC(c2cccc([N+](=O)[O-])c2)=NO1` (stereo not drawn) belongs 15.8%.
With `C=CCc1cccc(CNc2nc3ccccc3n2CCN2CCOCC2)c1O`, the “hERG current change (%, negative = inhibition) at 10uM” value was -6.61%.
To `CN(Cc1ccc(C#CCCO)cc1)CC1CCCN(CCc2ccc(Cl)cc2)C1` (stereo not drawn) belongs -70.9%; to `O=C(NCc1ccccc1)C1CCCN(c2ncnc3c2nc2n3CCCCC2)C1` (stereo not drawn), -69.1%.
To `Clc1cccc(Cl)c1OCCOCCNCc1ccccc1.O=C(O)C(=O)O` belongs -31.2%; to `COc1nc(Nc2ccccc2)nc(OC)n1`, 5.84%.
Regarding `COCc1nc2ccccc2n1Cc1cccc(C)c1`, the “hERG current change (%, negative = inhibition) at 10uM” value is -12.8%.
In the case of `CCCC(C)NC(=O)CN1C(=O)c2cccc3cccc1c23` (stereo not drawn), the “hERG current change (%, negative = inhibition) at 10uM” value is listed as 1.42%.
On to `CN(C)CCCn1c2c(c(SCC(=O)Nc3ccc4c(c3)OCO4)nc1=O)CCCC2`, for which the “hERG current change (%, negative = inhibition) at 10uM” value turned out to be -39.7%.
`CC(Oc1ccc2c(-c3ccccc3)cc(=O)oc2c1)C(=O)NCc1ccccn1` (stereo not drawn): the “hERG current change (%, negative = inhibition) at 10uM” value is recorded as -50.9%.
To `CCCCCN(C(=O)CCC(=O)OC(C)C(=O)NCc1ccccc1)c1c(N)n(CCCC)c(=O)[nH]c1=O` (stereo not drawn) belongs -14.5%.
`Cc1cccc(C(=O)N2CCC(N3CCC(C(=O)N4CCOCC4)CC3)CC2)c1`: the “hERG current change (%, negative = inhibition) at 10uM” value is -9.81%.
`O=C(c1ccc([N+](=O)[O-])s1)N1CCc2ccccc2C1`: the “hERG current change (%, negative = inhibition) at 10uM” value amounted to 13%.
For the compound `CN(C)c1ccc(C2SCCN2C(=O)c2ccc([N+](=O)[O-])cc2)cc1` (stereo not drawn), the “hERG current change (%, negative = inhibition) at 10uM” value is -66.7%.
Take `COCCn1c(SCC(=O)Nc2ccc(F)cc2F)nc2c([nH]c3ccccc32)c1=O`: the “hERG current change (%, negative = inhibition) at 10uM” value is on record as 8.08%.
On to `COc1ccc(CN2CCN(c3ncnc4scc(-c5ccc(F)cc5)c34)CC2)cc1`, for which the “hERG current change (%, negative = inhibition) at 10uM” value was -65.8%.
For `CCOC(=O)C1CCN(Cc2cc(=O)oc3cc(C)ccc23)CC1`, the “hERG current change (%, negative = inhibition) at 10uM” value was -47.8%.
Turning to `CCOC(=O)N1CCc2c(sc(NC(=O)c3ccc(S(=O)(=O)N4CCCC4)cc3)c2C#N)C1`, the “hERG current change (%, negative = inhibition) at 10uM” value is reported as 19.3%.
In the case of `N#CCCn1cc(C(=O)Nc2ccc(F)cc2)c(-c2ccccc2)n1`, the “hERG current change (%, negative = inhibition) at 10uM” value is listed as -15.2%.
For `CCOC(=O)N1CCN(C(=O)COC(=O)CSc2cc(C)c(Br)cc2C)CC1`, the “hERG current change (%, negative = inhibition) at 10uM” value is -38.5%.
For `CCCCN(Cc1ccco1)S(=O)(=O)c1ccc(-c2ccc(=O)[nH]n2)s1` the value was -27.7%; for `COC(=O)Cn1c(C(=O)N2CCCC2)cc2c1C[C@H]1CN(C(=O)c3ccccc3)[C@@](Cc3ccc(F)cc3)(C(=O)OC)[C@@H]21`, -67.4%.
For `CCOc1ccc(C(=O)N2CCC3(CC2)NCCc2[nH]cnc23)cc1OCC`, the “hERG current change (%, negative = inhibition) at 10uM” value is 22.6%.
As to `COc1ccccc1CNC(=O)CN1C(=O)c2ccccc2S1(=O)=O`, the “hERG current change (%, negative = inhibition) at 10uM” value is listed as 12.7%.
Take `CCCNc1c(NS(=O)(=O)c2ccc3c(c2)CCCC3)c(=O)oc2ccccc12`: the “hERG current change (%, negative = inhibition) at 10uM” value is on record as 8.8%.
In the case of `O=C(NCCN1CCCCC1)Nc1ccc(Cl)cc1`, the “hERG current change (%, negative = inhibition) at 10uM” value is reported as -33.7%.
In the case of `CC1CCCN(C(=O)C2CCN(CCCc3ccccc3)CC2)C1.O=C(O)C(=O)O` (stereo not drawn), the “hERG current change (%, negative = inhibition) at 10uM” value is listed as -47.5%.
For the compound `O=C(N/C(=C\c1ccco1)C(=O)N1CCOCC1)c1ccc([N+](=O)[O-])cc1`, the “hERG current change (%, negative = inhibition) at 10uM” value is listed as -70.8%.
On to `O=C(C1CCN(CCCc2ccccc2)CC1)N(CCc1ccccc1)Cc1ccccc1.O=C(O)C(=O)O`, for which the “hERG current change (%, negative = inhibition) at 10uM” value is -75%.
As for `CC(=C/c1ccco1)/C=N/NC(=O)Cc1cccn1C`, the “hERG current change (%, negative = inhibition) at 10uM” value was -6.63%.
For `Cc1ccc(C(=O)NNC(=O)CSc2nnc(-c3ccncc3)n2C)cc1`, the “hERG current change (%, negative = inhibition) at 10uM” value worked out at 24.9%.
`COc1ccccc1N1CCN(c2ncc(C(=O)N3CCN(c4cccc(Cl)c4)CC3)c3ccccc23)CC1`: the “hERG current change (%, negative = inhibition) at 10uM” value is on record as -10.7%.
With `CN1CCN(CC(O)COc2ccc(OCC(O)CN3CCN(C)CC3)cc2)CC1` (stereo not drawn), the “hERG current change (%, negative = inhibition) at 10uM” value was found to be -7.27%.
Regarding `CCOc1ccc(CN(C(=O)/C=C/c2ccco2)C2CCS(=O)(=O)C2)cc1` (stereo not drawn), the “hERG current change (%, negative = inhibition) at 10uM” value is -31.6%.
In the case of `CCOC(=O)c1c(CSc2ccccc2)n(C)c2ccc(O)c(CN3CCOCC3)c12`, the “hERG current change (%, negative = inhibition) at 10uM” value is -46.3%.
As for `CSc1ccccc1NC(=O)Nc1ccc(Cl)cc1`, the “hERG current change (%, negative = inhibition) at 10uM” value amounted to -1.3%.
